Screens as filed in PubChem BioAssay.
FMDV antiviral – foot and mouth disease virus antiviral activity. FMDV antiviral cell-based qHTS. Potency, µM (doses to about 57.9 µM), inactives show top-dose activity change, negative = inhibition, hits mostly inhibitors. hit rate 1.2% among 410,000; calls by dose curve; tested in HEK293T cells; further: read-out not given here; potency means the concentration at half of the fitted maximal effect; nearly all actives have a fitted effect of over 45% in size
MARV entry inh – inhibitors of Marburg virus binding or cell entry; hit rate 1.8% among 300,000; Marburg virus pseudotyped entry inhibition, cell reporter; AID 540276; Potency, µM (highest dose often 37.8 µM), for inactives: at the top dose activity change, negative = inhibition, hits mostly inhibitors; calls by dose curve; tested in HEK293 cells; further: potency means the concentration at half of the fitted maximal effect
Lassa entry inh – blocks Lassa virus binding to or entry into cells. Potency, µM (doses to about 37.9 µM), without a hit: top-dose activity change, negative = inhibition, most hits filed as inhibitors. hit rate 1.2% among 300,000. Lassa virus pseudotype entry inhibition, cell reporter; calls by dose curve; tested in HEK293 cells; further: potency means the concentration at half of the fitted maximal effect; nearly all actives have a fitted effect of over 50% in size
HCMV inh – human cytomegalovirus inhibition; HFF cells, HCMV-luciferase reporter, 72 h; stronger effect = lower value; activity change, negative = inhibition, % at 57.5 µM; hit rate 4.5% among 410,000; AID 1259415; in the data active means activity change below about -60%; inconclusive means no clear call, values can overlap the other calls; inactive means above about -39%
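Compounds were evaluated in HFFs infected with an HCMV luciferase reporter virus (MOI 1 PFU/cell). Luciferase in lysates collected 72 h post infection served as the replication measure.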
The depositor's hits bear a star; [ ] = remark or other dose. Rows were chosen to be rich in hits. Some 6.2% of all compounds tested hit in one or more screens of this group. On the % scale 0 is the no-effect control and ±100 the full control effect.

Results for COC(=O)CS(=O)(=O)c1ccc2c(c1)CC(=O)N2 ?
FMDV antiviral: -12%; MARV entry inh: -2%[46.1 µM]; Lassa entry inh: 12%; HCMV inh: -32

How did Cc1nc2ccn(Cc3ccco3)c(=O)c2cc1C(=O)NCc1ccccc1F do in these assays?
FMDV antiviral: -21%; Lassa entry inh: inconclusive; HCMV inh: -64*

What do the screens show for `Nc1ccc(-c2nc3cc(N)ccc3s2)cc1`?
FMDV antiviral: -11%; MARV entry inh: inconclusive; Lassa entry inh: inconclusive; HCMV inh: 58

What do the screens show for `COc1ccc(N(C(=O)c2snc(C(N)=O)c2N)C(C(=O)NCc2ccc(F)cc2)c2ccc(O)cc2)cc1` (stereo not drawn)?
FMDV antiviral: 30%; MARV entry inh: inconclusive; Lassa entry inh: 2.8µM*; HCMV inh: -22

How did Cc1ccccc1Cn1c2ccccc2c2cnn(CC(=O)NC(C)CCc3ccccc3)c(=O)c21 (stereo not drawn) do in these assays?
FMDV antiviral: -20%; MARV entry inh: 6%[46.1 µM]; Lassa entry inh: inconclusive; HCMV inh: -75*

Results for COCCNC(=O)C1CCC(=O)N(c2ccc(OC)cc2)C1c1ccc(OC)c(OC)c1 (stereo not drawn) ?
FMDV antiviral: 20%; MARV entry inh: -7%; Lassa entry inh: 18%; HCMV inh: 2

Results for Cc1nnc(SCC(=O)NC(=O)NC(C)(C)C)s1 ?
FMDV antiviral: 14%; MARV entry inh: inconclusive; Lassa entry inh: 0%; HCMV inh: -12

Results for O=c1oc2ccccc2cc1-c1csc(Nc2nc3c(F)cccc3s2)n1 ?
FMDV antiviral: 7.1µM*; MARV entry inh: inconclusive; Lassa entry inh: inconclusive; HCMV inh: -28

How did O=C(CCCN1C(=O)/C(=C/c2cccc(Br)c2)SC1=S)Nc1ccccn1 do in these assays?
FMDV antiviral: 0%; MARV entry inh: inconclusive; Lassa entry inh: -10%; HCMV inh: -101*

What do the screens show for `CCOP(=O)(c1ccc(N(C)C)cc1)C(O)c1ccccc1` (stereo not drawn)?
FMDV antiviral: -12%; MARV entry inh: inconclusive; Lassa entry inh: 9%; HCMV inh: -83*

What do the screens show for `Cc1cc(C(=O)N/N=C/c2cccnc2)c(C)o1`?
FMDV antiviral: -1%; MARV entry inh: 13%; Lassa entry inh: 5%; HCMV inh: -99*

Results for CN(C)c1cccc(C(=O)N(Cc2ccccc2)Cc2ccccc2)c1 ?
FMDV antiviral: 1%; HCMV inh: -18

How did Cc1cccc[n+]1CCCCCCCCCC[n+]1ccccc1C do in these assays?
FMDV antiviral: -7%; MARV entry inh: inconclusive; Lassa entry inh: inconclusive; HCMV inh: inconclusive

What do the screens show for `CCOC(=O)c1c(C)[n+](-c2ccc(C)cc2)c(CC)c2cc(OC)c(OC)cc12`?
FMDV antiviral: -23%; HCMV inh: -81*

Results for CCCCOc1ccc(C(=O)NCCc2csc(-c3ccc(OC)cc3)n2)cc1 ?
FMDV antiviral: inconclusive; Lassa entry inh: inconclusive; HCMV inh: -61*

What do the screens show for `C[C@@H]1CCC(=O)N(CC[C@H](Oc2ccccc2)c2ccccc2)CC1`?
FMDV antiviral: 8%; HCMV inh: -64*

What do the screens show for `C/C(=N\Nc1cc(N2CCCCC2)nc(C)n1)c1ccc(Br)cc1`?
FMDV antiviral: inconclusive; HCMV inh: -67*

What do the screens show for `N#Cc1ccc(C23CC4(C2)[C@H](CN(Cc2ccc(C(F)(F)F)cc2)[C@@H]4c2ccccc2)C3c2ccccc2)cc1` (stereo partly drawn)?
FMDV antiviral: -15%; HCMV inh: inconclusive

What do the screens show for `CCN(Cc1ccccc1)C(c1ccc(C)cc1)c1nnnn1C(C)(C)CC` (stereo not drawn)?
FMDV antiviral: inconclusive; MARV entry inh: inconclusive; Lassa entry inh: inconclusive; HCMV inh: -23

How did O=C(c1ccco1)N1CCN(c2ccc([N+](=O)[O-])cc2F)CC1 do in these assays?
FMDV antiviral: 12%; MARV entry inh: 18%[46.1 µM]; Lassa entry inh: 14%[46.1 µM]; HCMV inh: 8

What do the screens show for `Cc1ccc2nc(C(Cl)(Cl)Cl)nc(N/N=C/c3ccncc3)c2c1`?
FMDV antiviral: -24%; MARV entry inh: -2%[46.1 µM]; Lassa entry inh: -4%; HCMV inh: -30

Results for COc1cc(/C=C/C(=O)c2ccc3c(c2)OCCO3)cc(OC)c1OC ?
FMDV antiviral: inconclusive; HCMV inh: -99*

How did Cc1ccc(OC(C)C(=O)N2CCN(CCc3ccccn3)CC2)cc1C (stereo not drawn) do in these assays?
FMDV antiviral: -16%; MARV entry inh: 15%[46.1 µM]; Lassa entry inh: -26%[46.1 µM]; HCMV inh: 12

Results for O=C(O)CSc1nnc(-c2ccc3c(c2)OCO3)o1 ?
FMDV antiviral: -16%; MARV entry inh: -8%; Lassa entry inh: -17%; HCMV inh: 36

What do the screens show for `N#Cc1ccc2c(=O)n(-c3ccccc3)sc2c1`?
FMDV antiviral: 38%; HCMV inh: 45

What do the screens show for `Cc1ccc2c(c1)S/C(=C/c1ccc[n+](CCO)c1)N2C`?
FMDV antiviral: inconclusive; MARV entry inh: inconclusive; HCMV inh: -95*

Results for COc1ccc(-n2c(O)c(/C=C3\C=Nc4ccccc43)c(=O)[nH]c2=O)cc1 ?
FMDV antiviral: -10%; HCMV inh: 37

How did O=C(NCCCn1ccnc1)c1nn2c(C(F)(F)F)cc(-c3ccc(Br)cc3)nc2c1Cl do in these assays?
FMDV antiviral: 35µM*; MARV entry inh: inconclusive; Lassa entry inh: -7%; HCMV inh: 3

What do the screens show for `O=C1CC(c2cc(Br)ccc2F)c2cc3c(cc2N1)CCC3` (stereo not drawn)?
FMDV antiviral: -14%; MARV entry inh: inconclusive; Lassa entry inh: inconclusive; HCMV inh: -73*

What do the screens show for `Cc1cc(C(=O)COC(=O)c2ccccc2O)c(C)n1CC1CCCO1` (stereo not drawn)?
FMDV antiviral: 35µM*; HCMV inh: -73*

Results for CS(=O)(=O)c1nc([N+](=O)[O-])nn1CCCc1ccccc1 ?
FMDV antiviral: 18µM*; MARV entry inh: inconclusive; Lassa entry inh: 5%

What do the screens show for `CCOc1ccc(N(Cc2ccccc2)C(=O)c2nc(SC)ncc2Cl)cc1`?
FMDV antiviral: inconclusive; MARV entry inh: inconclusive; Lassa entry inh: -22%[46.1 µM]; HCMV inh: -26

How did NCCc1ccc(OCc2ccccc2)c(OCc2ccccc2)c1 do in these assays?
FMDV antiviral: -23%; MARV entry inh: inconclusive; Lassa entry inh: inconclusive; HCMV inh: -94*

How did O=C(N/N=C/C=C\c1ccccc1)c1cnccn1 do in these assays?
FMDV antiviral: 6%; MARV entry inh: 21%[46.1 µM]; Lassa entry inh: 6%[46.1 µM]; HCMV inh: 57

What do the screens show for `O=C1NC(=O)C(=Cc2ccc(-c3ccccc3[N+](=O)[O-])o2)C(=O)N1`?
FMDV antiviral: 35µM*; MARV entry inh: inconclusive; Lassa entry inh: 17%; HCMV inh: -2

What do the screens show for `CCCCCCCCCC(=O)NC(CN1CCOCC1)[C@H](O)c1ccccc1` (stereo partly drawn)?
MARV entry inh: 16µM*; Lassa entry inh: inconclusive

Results for COc1cc(C(=O)O)cc(NC(=O)c2cccs2)c1OC ?
FMDV antiviral: -10%; MARV entry inh: 29%; Lassa entry inh: 0%; HCMV inh: 4
